In PubChem BioAssay:
Activity calls are given as the source filed them.

Assays:
[1] = test system: PRMT1 (protein arginine N-methyltransferase 1); assay: PRMT1 binders on small-molecule microarrays, primary screen, biochemical, small-molecule microarray, 635 nm fluorescence (AID 1088); conditions: small-molecule microarray binding, higher = more signal;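 further: binding of Prmt1 protein to compounds spotted on small-molecule microarray slides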
[2] = yeast growth modulation, basal conditions, primary screen, YJM789 clinical isolate, OD600, 24 h (AID 1089);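 further: growth of clinical yeast isolate S. cerevisiae YJM 789 seeded 1000 cells per well; test concentration not given here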; conditions: S. cerevisiae YJM789 growth, higher = more signal, called active from +8 up or from −8 down
[3] = fission yeast growth modulation, primary screen, strain 972, OD600, 24 h, no modulator (AID 1090);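 further: basal condition with compound alone and no growth modifier present; test concentration not given here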; conditions: S. pombe 972 growth, higher = more signal, called active from +8 up or from −8 down
[4] = S. cerevisiae growth modulation with rapamycin, primary screen, strain BY4716, OD600, 96 h (AID 1091); conditions: higher = more signal, called active from +8 up or from −8 down; further: test concentration not given here
[5] = molecular target: Torsin-1A-interacting protein 2 (Homo sapiens) (UniProt Q8NFQ8); assay: LULL1 binders on small-molecule microarray, primary screen, cell lysate, human LULL1 lysate, 635/667 nm fluorescence (AID 1092); conditions: hLULL1 lysate binding, 635 nm fluorescence, higher = more signal;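 further: probe is lysate of COS7 cells overexpressing human LULL1; score merges per-feature 667 nm fluorescence with signal-to-noise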
[6] = E. coli growth modulation, two-sided OD650, primary screen, E. coli filamentation project, strain DRC41, 24 h (AID 1093); conditions: OD650, 24 h, higher = more signal, called active from +8 up or from −8 down;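 further: MC1000 strain lacking acrAB efflux and sulA so SOS filamentation is blocked; test concentration not given here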
[7] = small-molecule microarray binders of probe aLefty2, primary screen, biochemical, biotinylated probe, 635/667 nm fluorescence (AID 1094); conditions: higher = more signal;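 further: score merges spot fluorescence near 667 nm with spot signal-to-noise ratio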
[8] = test system: Noggin (protein binding on small-molecule microarray); assay: Noggin binders on small-molecule microarray, primary screen, biochemical, 635/667 nm fluorescence (AID 1095); conditions: 635 nm fluorescence, higher = more signal;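 further: score merges 667 nm feature fluorescence with signal to noise over triplicate slides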
[9] = molecular target: Neurogenic locus notch homolog protein 3 (Homo sapiens) (UniProt Q9UM47); assay: NOTCH3 binders on small-molecule microarray, primary screen, biochemical, 635/667 nm fluorescence (AID 1096); conditions: NOTCH3 binding, 635 nm fluorescence, higher = more signal
[10] = small-molecule microarray binders of probe aEGFR, primary screen, biochemical, biotinylated probe, 635/667 nm fluorescence (AID 1097); conditions: higher = more signal;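 further: probe is a biotinylated anti-EGFR antibody binding compounds printed on slides; score combines fluorescence near 667 nm and signal to noise of each spot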
[11] = test system: Plasmodium falciparum Sir2 (PF13_0152, Sir2A); assay: pfSir2 binders on small-molecule microarrays, primary screen, biochemical, small-molecule microarray, 635 nm fluorescence (AID 1098); conditions: small-molecule microarray binding, fluorescence 635 nm; higher = more signal;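 further: score merges spot fluorescence intensity with its signal-to-noise ratio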
[12] = small-molecule microarray binders of probe aDKK1, primary screen, biochemical, biotinylated probe, 635/667 nm fluorescence (AID 1099); conditions: higher = more signal;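 further: score merges 667nm spot fluorescence with signal to noise across triplicate slides; reference of the scale not given here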
[13] = small-molecule microarray binders of probe aCHRDL2, primary screen, biochemical, biotinylated probe, 635/667 nm fluorescence (AID 1100); conditions: higher = more signal
[14] = splicing luciferase reporter signal modulators, primary screen, spliceosome inhibition project, cell-based, HEK293, splice +/- reporter (AID 1101); conditions: luminescence, 24 h, higher = more signal, called active from +8 up or from −8 down;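 further: HEK293 cells carrying a splicing-competent luciferase reporter gene; test concentration not given here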
[15] = molecular target: Fibroblast growth factor 10 (Homo sapiens) (UniProt O15520); assay: FGF10 binders on small-molecule microarrays, primary screen, biochemical, small-molecule microarray, 635 nm fluorescence (AID 1102); conditions: FGF10 binding, fluorescence 635 nm, higher = more signal
[16] = test system: glycogen synthase kinase-3 (GSK3A per assay name; protocol says GSK3B); assay: GSK3 binders on small-molecule microarrays, primary screen, biochemical, small-molecule microarray, 635 nm fluorescence, GSK3A (AID 1103); conditions: small-molecule microarray binding, fluorescence 635 nm; higher = more signal; further: the record names both GSK3A and GSK3B
[17] = molecular target: Epidermal growth factor receptor (Homo sapiens) (UniProt P00533); assay: EGFR binders on small-molecule microarrays, primary screen, biochemical, small-molecule microarray, 635 nm fluorescence (AID 1104); conditions: EGFR binding, higher = more signal;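 further: score merges 667 nm emission intensity with spot signal to noise over triplicate slides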
[18] = molecular target: Follistatin-related protein 3 (Homo sapiens) (UniProt O95633); assay: FSTL3 binders on small-molecule microarrays, primary screen, biochemical, small-molecule microarray, 635 nm fluorescence (AID 1105); conditions: FSTL3 binding, higher = more signal;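 further: score merges emission near 667 nm and signal to noise per printed spot across three slides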
[19] = molecular target: Dickkopf-related protein 1 (Homo sapiens) (UniProt O94907); assay: DKK1 binders on small-molecule microarrays, primary screen, biochemical, small-molecule microarray, 635 nm fluorescence scan (AID 1106); conditions: DKK1 binding, higher = more signal;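 further: score merges emission near 667 nm with signal to noise over three replicate slides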
[20] = test system: Inhibin beta A chain (activin A); assay: INHBA (activin A) binders on microarrays, primary screen, biochemical, small-molecule microarray, 635 nm fluorescence scan (AID 1107); conditions: small-molecule microarray binding, higher = more signal;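 further: mouse activin A protein probed at 4.33 µg/mL on printed slides; score merges bound-protein fluorescence near 667 nm with spot signal-to-noise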

Chain of Torsin-1A-interacting protein 2 (Homo sapiens) (Q8NFQ8 whole entry, looked up): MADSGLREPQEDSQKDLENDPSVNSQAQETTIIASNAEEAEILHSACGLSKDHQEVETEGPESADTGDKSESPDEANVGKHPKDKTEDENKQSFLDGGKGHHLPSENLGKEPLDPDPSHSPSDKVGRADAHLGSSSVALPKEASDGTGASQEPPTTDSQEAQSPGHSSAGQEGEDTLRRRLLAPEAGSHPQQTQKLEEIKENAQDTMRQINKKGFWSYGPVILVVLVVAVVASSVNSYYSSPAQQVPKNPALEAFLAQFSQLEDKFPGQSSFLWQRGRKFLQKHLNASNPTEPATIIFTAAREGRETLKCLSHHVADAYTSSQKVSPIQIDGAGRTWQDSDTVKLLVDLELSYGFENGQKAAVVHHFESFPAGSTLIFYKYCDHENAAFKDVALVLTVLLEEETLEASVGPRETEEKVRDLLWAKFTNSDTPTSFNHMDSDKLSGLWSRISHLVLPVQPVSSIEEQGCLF
Chain of Fibroblast growth factor 10 (Homo sapiens) (O15520 whole entry, looked up): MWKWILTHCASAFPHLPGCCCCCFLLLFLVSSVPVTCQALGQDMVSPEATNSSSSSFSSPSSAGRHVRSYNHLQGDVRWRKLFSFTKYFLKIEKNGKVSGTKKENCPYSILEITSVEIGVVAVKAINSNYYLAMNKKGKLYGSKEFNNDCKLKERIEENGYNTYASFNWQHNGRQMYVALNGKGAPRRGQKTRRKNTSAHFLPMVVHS
Chain of Neurogenic locus notch homolog protein 3 (Homo sapiens) (Q9UM47 whole entry, looked up): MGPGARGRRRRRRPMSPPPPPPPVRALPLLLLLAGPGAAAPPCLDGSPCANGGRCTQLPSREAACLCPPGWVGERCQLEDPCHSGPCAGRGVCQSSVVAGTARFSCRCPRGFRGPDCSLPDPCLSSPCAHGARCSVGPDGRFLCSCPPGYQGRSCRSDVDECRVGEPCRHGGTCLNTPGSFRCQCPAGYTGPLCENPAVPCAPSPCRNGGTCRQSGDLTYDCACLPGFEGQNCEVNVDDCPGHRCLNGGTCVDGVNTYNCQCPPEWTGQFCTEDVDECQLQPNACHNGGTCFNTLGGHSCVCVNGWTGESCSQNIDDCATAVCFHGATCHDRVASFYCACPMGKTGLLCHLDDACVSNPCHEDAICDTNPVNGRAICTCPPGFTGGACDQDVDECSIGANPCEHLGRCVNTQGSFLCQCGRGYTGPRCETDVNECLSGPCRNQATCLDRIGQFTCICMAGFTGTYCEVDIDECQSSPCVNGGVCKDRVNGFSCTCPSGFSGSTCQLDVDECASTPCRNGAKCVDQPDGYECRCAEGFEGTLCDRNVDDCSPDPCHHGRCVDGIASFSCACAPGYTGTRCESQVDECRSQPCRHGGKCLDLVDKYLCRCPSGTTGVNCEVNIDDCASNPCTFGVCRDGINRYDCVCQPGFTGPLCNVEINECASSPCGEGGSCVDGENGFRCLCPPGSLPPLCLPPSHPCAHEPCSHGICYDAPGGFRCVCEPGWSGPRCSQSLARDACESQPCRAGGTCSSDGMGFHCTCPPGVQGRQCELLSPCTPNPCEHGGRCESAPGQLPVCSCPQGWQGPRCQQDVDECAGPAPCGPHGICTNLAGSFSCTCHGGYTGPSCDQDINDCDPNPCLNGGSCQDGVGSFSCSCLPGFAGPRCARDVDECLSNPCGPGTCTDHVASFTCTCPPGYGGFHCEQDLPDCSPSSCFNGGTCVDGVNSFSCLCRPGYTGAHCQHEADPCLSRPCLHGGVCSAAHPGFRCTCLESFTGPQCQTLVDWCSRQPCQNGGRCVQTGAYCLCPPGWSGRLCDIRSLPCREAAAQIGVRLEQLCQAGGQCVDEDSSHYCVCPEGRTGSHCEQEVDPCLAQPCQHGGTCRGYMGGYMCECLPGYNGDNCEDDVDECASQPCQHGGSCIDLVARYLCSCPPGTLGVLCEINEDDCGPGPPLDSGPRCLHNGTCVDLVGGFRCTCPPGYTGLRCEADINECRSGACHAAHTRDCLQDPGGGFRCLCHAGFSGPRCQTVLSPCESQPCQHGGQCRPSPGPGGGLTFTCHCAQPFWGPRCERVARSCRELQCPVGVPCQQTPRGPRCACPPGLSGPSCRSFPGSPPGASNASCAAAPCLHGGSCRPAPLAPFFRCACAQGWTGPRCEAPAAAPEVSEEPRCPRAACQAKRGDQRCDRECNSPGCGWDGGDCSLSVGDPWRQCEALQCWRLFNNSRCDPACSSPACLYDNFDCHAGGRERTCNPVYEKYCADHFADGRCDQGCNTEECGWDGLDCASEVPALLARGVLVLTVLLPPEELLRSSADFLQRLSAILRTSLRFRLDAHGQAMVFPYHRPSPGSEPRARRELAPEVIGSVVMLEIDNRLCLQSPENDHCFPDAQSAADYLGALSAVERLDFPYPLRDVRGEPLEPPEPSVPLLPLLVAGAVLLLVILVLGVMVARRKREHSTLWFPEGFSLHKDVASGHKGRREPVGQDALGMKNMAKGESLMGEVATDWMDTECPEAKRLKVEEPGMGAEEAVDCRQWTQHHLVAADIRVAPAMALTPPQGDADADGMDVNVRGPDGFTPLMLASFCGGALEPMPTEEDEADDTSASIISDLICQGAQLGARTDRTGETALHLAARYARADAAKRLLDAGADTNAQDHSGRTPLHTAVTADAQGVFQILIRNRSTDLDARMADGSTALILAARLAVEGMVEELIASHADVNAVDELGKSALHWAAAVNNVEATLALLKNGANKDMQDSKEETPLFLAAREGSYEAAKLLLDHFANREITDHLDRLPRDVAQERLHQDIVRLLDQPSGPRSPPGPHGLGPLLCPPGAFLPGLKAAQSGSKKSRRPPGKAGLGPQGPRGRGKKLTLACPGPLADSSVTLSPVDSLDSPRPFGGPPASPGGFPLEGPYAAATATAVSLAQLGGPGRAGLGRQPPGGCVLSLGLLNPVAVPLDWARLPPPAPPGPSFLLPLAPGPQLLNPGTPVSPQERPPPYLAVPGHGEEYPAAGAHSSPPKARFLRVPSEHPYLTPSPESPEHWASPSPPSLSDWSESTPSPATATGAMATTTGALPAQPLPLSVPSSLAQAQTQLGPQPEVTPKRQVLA
Chain of Follistatin-related protein 3 (Homo sapiens) (O95633 whole entry, looked up): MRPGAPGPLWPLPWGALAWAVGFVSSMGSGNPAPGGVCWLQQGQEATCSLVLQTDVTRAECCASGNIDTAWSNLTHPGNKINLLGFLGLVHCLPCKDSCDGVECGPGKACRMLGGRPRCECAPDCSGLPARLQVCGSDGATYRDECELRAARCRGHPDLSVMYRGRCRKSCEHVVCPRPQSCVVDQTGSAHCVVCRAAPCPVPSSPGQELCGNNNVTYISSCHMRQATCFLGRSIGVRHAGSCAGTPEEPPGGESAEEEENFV
Chain of Epidermal growth factor receptor (Homo sapiens) (P00533 whole entry, looked up): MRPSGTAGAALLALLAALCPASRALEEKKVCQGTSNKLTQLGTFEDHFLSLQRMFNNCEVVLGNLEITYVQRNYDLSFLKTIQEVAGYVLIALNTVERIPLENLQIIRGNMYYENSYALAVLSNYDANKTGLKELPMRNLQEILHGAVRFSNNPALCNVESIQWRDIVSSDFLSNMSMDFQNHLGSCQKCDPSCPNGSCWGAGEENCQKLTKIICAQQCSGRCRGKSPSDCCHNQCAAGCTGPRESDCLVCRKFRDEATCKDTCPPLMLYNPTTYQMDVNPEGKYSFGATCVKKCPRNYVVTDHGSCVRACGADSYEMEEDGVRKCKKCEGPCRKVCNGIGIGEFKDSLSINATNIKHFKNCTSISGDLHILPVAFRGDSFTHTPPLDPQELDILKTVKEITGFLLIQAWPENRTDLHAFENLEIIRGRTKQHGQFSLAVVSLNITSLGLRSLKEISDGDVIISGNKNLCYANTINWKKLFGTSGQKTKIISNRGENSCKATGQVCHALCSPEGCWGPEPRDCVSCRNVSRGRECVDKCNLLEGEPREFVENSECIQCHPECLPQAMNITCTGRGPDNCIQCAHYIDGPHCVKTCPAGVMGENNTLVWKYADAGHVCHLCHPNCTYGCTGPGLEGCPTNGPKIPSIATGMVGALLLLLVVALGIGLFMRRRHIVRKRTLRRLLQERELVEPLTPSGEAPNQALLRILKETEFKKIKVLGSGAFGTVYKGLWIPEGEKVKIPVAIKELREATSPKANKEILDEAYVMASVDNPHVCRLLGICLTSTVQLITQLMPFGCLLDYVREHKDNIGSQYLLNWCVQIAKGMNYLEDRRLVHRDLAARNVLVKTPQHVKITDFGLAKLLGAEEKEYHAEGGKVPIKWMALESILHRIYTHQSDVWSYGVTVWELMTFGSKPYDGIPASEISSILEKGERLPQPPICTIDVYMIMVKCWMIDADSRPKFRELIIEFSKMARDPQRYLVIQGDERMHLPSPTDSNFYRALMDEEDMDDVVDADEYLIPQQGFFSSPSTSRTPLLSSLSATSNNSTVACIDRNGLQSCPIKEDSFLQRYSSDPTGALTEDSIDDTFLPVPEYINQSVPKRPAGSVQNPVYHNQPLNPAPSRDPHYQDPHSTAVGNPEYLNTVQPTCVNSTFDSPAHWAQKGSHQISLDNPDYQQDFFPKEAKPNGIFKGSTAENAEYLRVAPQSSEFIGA
Chain of Dickkopf-related protein 1 (Homo sapiens) (O94907 whole entry, looked up): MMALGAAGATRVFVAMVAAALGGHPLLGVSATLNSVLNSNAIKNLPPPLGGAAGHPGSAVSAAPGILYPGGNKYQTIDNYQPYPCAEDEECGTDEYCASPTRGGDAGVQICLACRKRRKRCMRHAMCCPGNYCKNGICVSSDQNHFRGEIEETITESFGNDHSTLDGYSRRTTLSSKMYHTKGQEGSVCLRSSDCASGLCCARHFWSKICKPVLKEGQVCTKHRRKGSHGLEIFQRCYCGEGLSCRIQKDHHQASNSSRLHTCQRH

Compound | composite z-score [1] | z-score [2] | z-score [3] | z-score [4] | composite z-score [5] | z-score [6] | composite z-score [7] | composite z-score [8] | composite z-score [9] | composite z-score [10] | composite z-score [11] | composite z-score [12] | composite z-score [13] | z-score [14] | composite z-score [15] | composite z-score [16] | composite z-score [17] | composite z-score [18] | composite z-score [19] | composite z-score [20]
CCOC(=O)C1=CC[C@@H](c2ccccc2)N(S(=O)(=O)c2ccc(C)cc2)[C@H]1C | 1.53 | 0.889 (inactive) | -0.212 (inactive) | 2.81 (inactive) | 3.41 | -0.607 (inactive) | 0.0018 | 0.672 | 1.09 | 0.114 | 1.09 | 0.821 | 0.567 | -0.993 (inactive) | 1.4 | 0.312 | 1.02 | 1.38 | 0.635 | 0.258
O=C1OCC=C[C@H]2OC34C=CCN(Cc5ccccc5)C(=O)[C@H]3N(CCO)C(=O)[C@@H]4[C@@H]12 (stereo not given in full) | 0.409 | -0.308 (inactive) | 0.176 (inactive) | -1.17 (inactive) | 2.08 | 2.13 (inactive) | -0.232 | -1.41 | -0.159 | -0.172 | 1.89 | -0.227 | 0.679 | -0.632 (inactive) | -1.09 | -1.46 | -0.435 | -0.596 | -0.965 | 0.0484
C[N+](C)(C)CCCC[C@@H]1NC(=O)[C@H]2C[C@@H](C(=O)NCc3ccc(F)cc3)[C@@H](c3cccc(OCCO)c3)N2C1=O | 1.47 | -1.69 (inactive) | -1.62 (inactive) | -0.736 (inactive) | 0.823 | 0.973 (inactive) | -0.166 | 1.62 | 0.716 | -0.118 | 0.459 | 0.0243 | 0.479 | -0.178 (inactive) | 0.988 | 0.519 | 0.139 | 0.954 | 0.885 | -0.7
COCCOC(=O)N1C(=O)[C@@]2(c3cc(C#CCNC(N)=O)ccc31)[C@H](c1ccccc1OCCO)N1[C@H](c3ccccc3)[C@H](c3ccccc3)OC(=O)[C@H]1[C@@H]2C(=O)NC[C@H](O)c1ccccc1 | 1.53 | 2.75 (inactive) | 2.09 (inactive) | 6.12 (inactive) | 3.01 | 0.589 (inactive) | -0.0977 | 1.12 | 1.1 | -0.065 | 1.08 | 0.0288 | 0.352 | 0.408 (inactive) | 1.18 | 0.618 | 0.134 | 1 | 0.117 | 0.203
[N-]=[N+]=NCc1ccccc1C[C@@]1(C(=O)O)N=C(c2ccc(OCCCO)cc2)O[C@@H]1c1ccccc1N=[N+]=[N-] | 1.51 | -0.41 (inactive) | -1.02 (inactive) | -0.85 (inactive) | 3.16 | 0.602 (inactive) | 0.0189 | 0.0183 | 1.03 | 0.0316 | 1.44 | 0.076 | 0.917 | -1.11 (inactive) | 0.479 | 0.771 | 0.0583 | 0.633 | -0.688 | 0.911
